Sampled rows, rich in hits. Any-hit rate of the full collection: about 3%.
Nrf2 ARE act: activators of Nrf2 (ARE) signaling | AREc32 ARE-luciferase reporter (MCF7-derived line), luminescence, 24 h | Potency, µM (series often up to 46.1 µM), for the others: top-dose activation, hits mostly activators | hit rate 0.31% among 410,000; also: % of control where 0% means no effect; nearly all actives have a fitted effect of over 65% in size
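AREc32_Fluc, 1000 cells/well, OPTI-MEM + 5% FBS, o/n 37 deg C 5% CO2; 23 nL cpd by pin tool, 24 hr; Steady-Glo 30 min RT, luminescence.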
GALK inh: galactokinase (human) inhibition. P51570. Purified GALK, Kinase-Glo residual ATP luminescence. Potency, µM (highest dose often 57.5 µM), for the others: at the top dose activity change, negative = inhibition, actives largely listed as inhibitors. hit rate 0.007% among 270,000. AID 1868; also: % is scaled to controls: 0 for no effect and ±100 for the full control effect
Target sequence (P51570 whole entry, looked up): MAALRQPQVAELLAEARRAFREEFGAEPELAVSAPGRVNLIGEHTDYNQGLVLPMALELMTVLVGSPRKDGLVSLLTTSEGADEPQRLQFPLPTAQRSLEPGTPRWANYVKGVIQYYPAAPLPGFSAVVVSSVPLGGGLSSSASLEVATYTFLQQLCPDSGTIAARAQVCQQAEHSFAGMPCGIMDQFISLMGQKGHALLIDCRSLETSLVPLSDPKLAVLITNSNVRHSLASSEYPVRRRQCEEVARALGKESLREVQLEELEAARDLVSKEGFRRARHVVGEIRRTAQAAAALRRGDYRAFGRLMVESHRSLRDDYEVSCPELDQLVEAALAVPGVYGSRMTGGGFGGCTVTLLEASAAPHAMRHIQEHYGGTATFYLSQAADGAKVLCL
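Kinase-Glo Plus luminescence measured ATP left after a 1 h room-temperature reaction. The reaction used 5 nM GALK, 100 uM galactose and 35 uM ATP at pH 8.0 (20 mM HEPES, 5 mM MgCl2, 60 mM NaCl, 1 mM DTT, 0.01% BSA).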
rTrxR1 inhibitor: rat TrxR1 inhibition. Potency, µM (series often up to 114 µM), without a hit: at the top dose activity change, negative = inhibition, hits mostly inhibitors. AID 588453. O89049. hit rate 1% among 390,000. recombinant rTrxR1, NADPH fluorescence consumption, selenite substrate; also: % is scaled to controls: 0 for no effect and ±100 for the full control effect; nearly all actives have a fitted effect of over 65% in size
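Rat TrxR1 (90 nM in the dispensed reagent) was pre-reduced with 400 uM NADPH for 5 min at room temperature, then incubated with compound for 15 min. After 400 uM selenite was added, NADPH fluorescence (Ex 340/Em 450 nm) was followed for 8 min.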
A549 viability: kills or reduces viability of A549 cells in Nrf2 counter-screen | Potency, µM (highest dose often 46 µM), without a hit: at the top dose activity change, negative = cytotoxicity, actives largely listed as inhibitors | hit rate 0.16% among 390,000 | AID 504648 | A549 ARE-Fluc cells, CellTiter-Fluor viability, 18-24 h; also: % is scaled to controls: 0 for no effect and ±100 for the full control effect
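A549 ARE_Fluc cells in 5% FBS OPTI-MEM were exposed to compounds in concentration-response for 18-24 h at 37 deg C. Viability was read by CellTiter-Fluor fluorescence (Ex 405/Em 525) after 30 min, before the luciferase read.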
TrxR1 substrate: substrates of rat thioredoxin reductase 1. Potency, µM (top dose mostly 114 µM), for the others: at the highest dose activity change, negative = substrate turnover. hit rate 0.01% among 390,000. purified TrxR1 substrate turnover, NADPH consumption readout. O89049; also: % is scaled to controls: 0 for no effect and ±100 for the full control effect; nearly all actives have a fitted effect of over 50% in size
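Rat TrxR1, dispensed at 90 nM, was prereduced with 400 uM NADPH (final) for 5 min at ~22 deg C, then incubated with compound 15 min before 400 uM selenite. A first-read NADPH fluorescence drop versus no-compound background flagged substrates.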
Nrf2 block: Nrf2 pathway inhibition; A549 ARE-Fluc reporter, luciferase luminescence, 18-24 h; Potency, µM (highest dose often 46 µM), for the others: top-dose activity change, negative = inhibition, hits mostly inhibitors; hit rate 2.1% among 360,000; AID 504444; also: % is scaled to controls: 0 for no effect and ±100 for the full control effect; nearly all actives have a fitted effect of over 60% in size
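Two sequential reads on A549 ARE_Fluc cells exposed to compound for 18-24 h: a CellTiter-Fluor fluorescence read for viability, then a luciferase luminescence read for Nrf2/ARE activity.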
* = called active by the depositor; ? = inconclusive; . = no result shown; [ ] = another dose, or the depositor's remark. Calls follow the shape of the dose curve; as a rule, active = well fitted curve in the direction sought with a large enough effect; inconclusive = small, poorly fitted or top-dose-only effect, or another doubt; inactive = no such curve, though single readings can be large; an effect the other way counts as inactive or inconclusive. Potency is read from the fitted curve at half-maximal effect.

SMILES | Nrf2 ARE act | GALK inh | rTrxR1 inhibitor | A549 viability | TrxR1 substrate | Nrf2 block
Cc1ccc(-c2nc(CS(=O)CC(=O)NCCCN3CC(C)CC(C)C3)c(C)o2)cc1 (configuration not stated) | 0.0% | 1.9% | 21.3%[57.1 µM] | 0.2% | 13.6%[57.1 µM] | 14.5%
Cc1ccc(Sc2ccc(N3CCCC(C(=O)Nc4ccc(Br)cc4)C3)nn2)cc1 (configuration not stated) | -0.3% | . | 19.7% | -8.6% | 5.3% | ?
O=C(c1ccc(CSc2nc3ccncc3n2Cc2cccc(F)c2)cc1)N1CCCCCC1 | -1.3% | . | -3.7% | -17.8% | 1.3% | ?
COC(=O)c1c(SC)nc2ccccc2c1OCc1ccc(Cl)cc1 | 2.3% | . | 24.2%[57.1 µM] | 13.5% | -3.0%[57.1 µM] | -15.2%
O=[N+]([O-])c1ccc(O)c(-c2ccnc3cc(-c4ccccc4)nn23)c1 | 8.6% | . | 1.5% | 16.4µM* | -8.0% | 18.4µM*
Cc1cccc(NC(=O)Cn2c(=O)nc(-c3ccccc3)c3ccccc32)c1C | 4.4% | . | 6.4%[57.1 µM] | -19.0% | 4.6%[57.1 µM] | .
Cc1ccc(/C=C/C(=O)OCC(=O)N2CC(=O)Nc3ccccc32)o1 | 18.8% | -1.0% | 28.2µM* | -0.6% | -7.2%[57.1 µM] | ?
CCC(C(=O)NCc1cccc(C)c1)n1nc(C)c2c(C)n(-c3ccccc3)nc2c1=O (configuration not stated) | 0.4% | -6.4% | 10.1% | -13.9% | 3.3% | 20.6µM*
O=C(CN1C(=O)COc2ccccc21)N1CCCc2ccccc21 | -0.2% | 0.3% | 3.9% | ? | 5.1% | 23.1µM*
COc1ccc(-c2nc(Cn3c(SCc4ccc(F)cc4)nc4cccnc43)c(C)o2)cc1 | -0.4% | . | 28.3% | ? | 12.6% | 18.4µM*
Cc1ccc(C(=O)NNC(=S)NC(=O)c2ccc(Cl)cc2Cl)cc1 | 0.4% | -1.4% | -12.5% | -19.8% | 4.9% | 20.6µM*
O=C(Nc1ccc2c(c1)OCO2)N1CCN(c2cccc(C(F)(F)F)c2)CC1 | 0.5% | -0.8% | -7.4% | -21.5% | -6.9% | 23.1µM*
O=c1cc(C23CC4CC(CC(C4)C2)C3)[nH][nH]1 | 11.3% | -1.7% | 14.1µM* | 3.6% | 9.0% | 5.2%
CCCC(=O)N1CCN(c2ccc(NC(=O)c3ccc(N4CCCC4)c([N+](=O)[O-])c3)cc2Cl)CC1 | -1.1% | . | 8.2% | -6.5% | -2.5% | -11.4%
CC(C)COc1ccc(C/C(N)=N/n2cnnc2)cc1 | 2.5% | 3.6% | 7.9% | -26.4% | 1.3% | 16.4µM*
CC(C)(C)c1ccc(Cn2nnc3c(=O)[nH]c(C4CCCN(C(=O)Cc5cccs5)C4)nc32)cc1 (configuration not stated) | 3.4% | -4.0% | 13.7% | 2.1%[1.84 µM] | -6.1% | ?
O=C1CC(c2nc(-c3ccc(Cl)cc3)no2)CN1c1ccc2c(c1)OCCO2 (configuration not stated) | 0.5% | . | 17.1%[57.1 µM] | -0.9% | -3.0%[57.1 µM] | -43.9%
CC(OC(=O)c1ccccc1OCCOc1ccccc1)C(=O)Nc1ccc(Br)cc1 (configuration not stated) | . | . | 30.5% | . | 2.8% | .
c1cc(C2CCN(Cc3nc(-c4ccc5c(c4)OCO5)no3)CC2)ccn1 | 2.7% | 2.9% | 9.4% | -6.6% | 3.3% | 16.4µM*
CN(C)S(=O)(=O)c1cccc(NC(=O)Cc2ccc(-c3ccccc3)cc2)c1 | 3.4% | -2.3% | -8.9% | ? | -8.5% | 13µM*
Cc1cc(Cl)n2c(nc3cc(F)c(F)cc32)c1C#N | 6.0% | -18.1% | 6.31µM* | -20.0% | 2.5%[57.1 µM] | 16.1%
Cc1ccc(CN(Cc2ccco2)C(=O)COc2ccccc2C)cc1 | 7.2% | . | -8.2% | 9.1% | -9.3% | -5.5%
c1coc(CNc2ncnc3c2nc2n3CCCC2)c1 | . | . | -1.9% | . | 7.5% | .
CCc1cc[n+](C2=C([O-])c3ccccc3C(=O)/C2=N\S(=O)(=O)c2cccs2)cc1 | -2.4% | 1.0% | 7.4%[57.1 µM] | ? | -12.1% | 18.4µM*
CSCC[C@H](NC(=O)c1cccc(S(=O)(=O)N2CCCCCC2)c1)c1nc2ccccc2[nH]1 | -0.5% | . | -7.1%[2.29 µM] | ? | 4.3%[57.1 µM] | 18.4µM*

High-throughput results deposited in PubChem by National Center for Advancing Translational Sciences (NCATS).
